Measurements: PubChem BioAssay (NCATS)
Results filed as inconclusive are left out. A call without a number means that no potency is given here. Calls of active or inactive are those of the source. Calls come from the whole dose curve; as a rule, active = well fitted curve in the direction sought with a large enough effect; inconclusive = small, poorly fitted or top-dose-only effect, or another doubt; inactive = no such curve, though single readings can be large; an effect the other way counts as inactive or inconclusive.

test: BET inhibitor-based combinations targeting novel dependencies in MECOM-rearranged (r) AML: UCSD-AML1 cell line (AID 2202235); details: UCSD-AML1 AML cells viability, CellTiter-Glo, 48 h; series mostly up to 46 µM; note: nearly all actives have a fitted effect of over 40% in size
Procedure, shortened: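 Seeding density was 500 cells/well, and drug exposure lasted 48 hr under standard culture conditions. Read-out used CellTiter-Glo reagent with a 15 min room-temperature incubation before luminescence measurement; AUC and Z-AUC summarize the normalized responses.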

Row | Structure (SMILES) | Potency
1 | Cc1cnc(C(=O)O)c[n+]1[O-] | inactive
2 | Nc1cc(C(Cl)=C(Cl)Cl)c(S(N)(=O)=O)cc1S(N)(=O)=O | inactive
3 | CC(COc1ccccc1)N(CCCl)Cc1ccccc1 (stereo unspecified) | inactive
4 | CC(=O)SCC(Cc1ccccc1)C(=O)NCC(=O)OCc1ccccc1 (stereo unspecified) | inactive
5 | CC[C@@H]([C@H](C)O)n1ncn(-c2ccc(N3CCN(c4ccc(OCC5CO[C@@](Cn6cncn6)(c6ccc(F)cc6F)C5)cc4)CC3)cc2)c1=O (stereo partly specified) | inactive
6 | Cc1nnc(NS(=O)(=O)c2ccc(N)cc2)s1 | inactive
7 | CNNCc1ccc(C(=O)NC(C)C)cc1 | inactive
8 | Nc1nc(OCc2cc(Br)cs2)c2[nH]cnc2n1 | inactive

test: BET inhibitor-based combinations targeting novel dependencies in MECOM-rearranged (r) AML: AML-191 cell line (AID 2202236; note: nearly all actives have a fitted effect of over 35% in size; note: potency is the fitted concentration of half-maximal effect); details: AML-191 viability, CellTiter-Glo luminescence, 48 h; series mostly up to 46 µM
Procedure, shortened: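 Readout: CellTiter-Glo luminescence. Exposure: 48 h, 11 concentrations, 500 cells/well. Metric: AUC and within-line Z-AUC after DMSO/empty-well normalization.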

Row | Structure (SMILES) | Potency
9 | COc1cc2c(cc1OC)CC(=O)N(CCCN(C)C[C@H]1Cc3cc(OC)c(OC)cc31)CC2 | inactive
10 | Cc1ccsc1C(=CCCN1CCC[C@@H](C(=O)O)C1)c1sccc1C | inactive
11 | CC(C)C[C@@H](N)[C@H](O)C(=O)N[C@H](C(=O)N[C@H](C(=O)N[C@@H](CC(=O)O)C(=O)O)C(C)C)C(C)C | inactive
12 | COc1cc2c(cc1Cc1cccc(Cl)c1F)c(=O)c(C(=O)O)cn2[C@H](CO)C(C)C | 9.34 µM (active)
13 | CC(=O)OC[C@@H]1O[C@@H](n2ccc(=O)[nH]c2=O)[C@H](OC(C)=O)[C@H]1OC(C)=O | inactive
14 | C[C@H](NC(=O)Cc1cc(F)cc(F)c1)C(=O)N[C@H](C(=O)OC(C)(C)C)c1ccccc1 | inactive
15 | CCOc1ccccc1N=Nc1c(C)[nH]n(-c2nc(-c3ccccc3)cs2)c1=O | inactive
16 | O=C(O)C1=CC(O)C(O)[C@H](O)C1 (stereo partly specified) | inactive
